Measured values: PubChem BioAssay
Calls of active or inactive are those of the source.

Experiments:
[1] = compounds binding Alexa647 anti-His antibody – biochemical, small-molecule microarray, 635 nm fluorescence, artefact control for SMM control protein annotation, primary screen (AID 1128); conditions: higher = more signal;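 note: score merges feature fluorescence with signal-to-noise for each printed compound spot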
[2] = system: Human papillomavirus type 1a E7 protein (residues 1-88); test: HPV1a E7 small-molecule binders, primary screen, biochemical, small-molecule microarray, residues 1-88, 635 nm (AID 1129); conditions: small-molecule microarray binding, fluorescence 635 nm; higher = more signal
[3] = biological target: Focal adhesion kinase 1 (Homo sapiens) (UniProt Q05397); test: PTK2 protein binding on printed compound slides – biochemical, small-molecule microarray, 635/667 nm fluorescence, BSA, DTT, primary screen (AID 1130); conditions: 635 nm fluorescence, higher = more signal;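 note: composite of spot emission at 667 nm and signal to noise over triplicate slides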
[4] = system: Fibrinogen (Alexa647-labelled); test: Alexa647-fibrinogen binding to printed small molecules – biochemical, small-molecule microarray, 635/667 nm fluorescence, artefact control for SMM control-protein annotation, profiling panel (AID 1131); conditions: fibrinogen-A647 binding fluorescence, higher = more signal;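 note: z-score merges 667 nm fluorescence with per-spot signal-to-noise over triplicate slides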
[5] = biological target: Follistatin (Homo sapiens) (UniProt P19883); test: FST protein binding to printed compounds – biochemical, small-molecule microarray, 635/667 nm fluorescence, primary screen (AID 1132); conditions: 635 nm fluorescence, higher = more signal
[6] = biological target: Fibroblast growth factor 2 (Homo sapiens) (UniProt P09038); test: basic fibroblast growth factor binding to printed compounds – biochemical, small-molecule microarray, 635/667 nm fluorescence, primary screen (AID 1133); conditions: FGF2, fluorescence 635/667, higher = more signal
[7] = JC-1 mitochondrial potential readout, lung cancer cells – cell-based, A549, JC-1 fluorescence, basal, 24 h, 100 nL, profiling panel (AID 1138); conditions: higher = more signal;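 note: A549 lung adenocarcinoma cells under basal conditions with no added stimulus; test concentration not given here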
[8] = system: Lefty1; test: Lefty1 protein binding to printed compounds – biochemical, small-molecule microarray, 635/667 nm fluorescence, primary screen (AID 1139); conditions: fluorescence 635/667, higher = more signal
[9] = system: wheat germ agglutinin (Triticum aestivum), Alexa647-labelled; test: Alexa647-WGA lectin binding to printed small molecules – biochemical, small-molecule microarray, 635/667 nm fluorescence, artefact control for SMM control-protein annotation, profiling panel (AID 1140); conditions: WGA-A647 binding, 635 nm fluorescence, higher = more signal;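 note: score merges 667 nm feature emission with signal to noise over triplicate slides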
[10] = biological target: Luciferin 4-monooxygenase (Photinus pyralis) (UniProt P08659); test: inhibition of purified Photinus pyralis luciferase – biochemical, luminescence, purified enzyme, 2006 set, primary screen (AID 1141); conditions: purified firefly luciferase, SteadyGlo luminescence, 30 min; higher = more signal, called active from +8 up or from −8 down;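 note: cell-free assay with purified firefly luciferase at 100 ng per well in PBS; test concentration not given here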
Sequence of Luciferin 4-monooxygenase (Photinus pyralis) (P08659 whole entry, looked up): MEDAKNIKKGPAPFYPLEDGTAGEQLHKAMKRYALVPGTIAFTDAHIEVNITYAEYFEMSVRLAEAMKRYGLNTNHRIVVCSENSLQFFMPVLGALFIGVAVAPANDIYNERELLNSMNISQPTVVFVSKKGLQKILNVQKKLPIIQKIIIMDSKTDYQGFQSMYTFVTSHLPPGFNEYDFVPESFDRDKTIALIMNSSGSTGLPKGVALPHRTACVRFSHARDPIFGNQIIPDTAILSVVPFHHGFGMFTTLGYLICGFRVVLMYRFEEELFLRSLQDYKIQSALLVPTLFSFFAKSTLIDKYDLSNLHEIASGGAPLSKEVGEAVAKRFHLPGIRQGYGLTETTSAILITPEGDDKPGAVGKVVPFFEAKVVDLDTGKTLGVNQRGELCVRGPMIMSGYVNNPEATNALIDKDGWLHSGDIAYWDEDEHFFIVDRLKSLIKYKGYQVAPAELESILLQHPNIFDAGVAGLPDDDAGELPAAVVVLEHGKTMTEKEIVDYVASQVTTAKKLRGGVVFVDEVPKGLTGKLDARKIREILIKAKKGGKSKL

Sequence of Fibroblast growth factor 2 (Homo sapiens) (P09038 whole entry, looked up): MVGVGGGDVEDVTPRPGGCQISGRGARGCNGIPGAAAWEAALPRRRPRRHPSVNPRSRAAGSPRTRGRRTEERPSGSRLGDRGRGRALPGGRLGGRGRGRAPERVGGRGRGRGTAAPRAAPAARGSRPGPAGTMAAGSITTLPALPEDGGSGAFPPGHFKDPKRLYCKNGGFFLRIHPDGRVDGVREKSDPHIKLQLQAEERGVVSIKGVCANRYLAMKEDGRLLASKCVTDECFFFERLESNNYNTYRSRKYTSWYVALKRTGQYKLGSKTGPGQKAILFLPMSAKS
Sequence of Follistatin (Homo sapiens) (P19883 whole entry, looked up): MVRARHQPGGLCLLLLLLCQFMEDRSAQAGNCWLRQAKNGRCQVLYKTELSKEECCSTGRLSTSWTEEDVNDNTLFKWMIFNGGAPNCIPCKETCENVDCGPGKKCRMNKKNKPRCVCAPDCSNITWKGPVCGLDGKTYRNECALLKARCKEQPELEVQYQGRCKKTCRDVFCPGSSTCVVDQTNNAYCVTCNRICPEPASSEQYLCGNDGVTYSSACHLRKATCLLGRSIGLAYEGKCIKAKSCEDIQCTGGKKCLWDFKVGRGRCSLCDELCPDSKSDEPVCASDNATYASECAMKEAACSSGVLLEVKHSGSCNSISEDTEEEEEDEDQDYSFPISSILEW
Sequence of Focal adhesion kinase 1 (Homo sapiens) (Q05397 whole entry, looked up): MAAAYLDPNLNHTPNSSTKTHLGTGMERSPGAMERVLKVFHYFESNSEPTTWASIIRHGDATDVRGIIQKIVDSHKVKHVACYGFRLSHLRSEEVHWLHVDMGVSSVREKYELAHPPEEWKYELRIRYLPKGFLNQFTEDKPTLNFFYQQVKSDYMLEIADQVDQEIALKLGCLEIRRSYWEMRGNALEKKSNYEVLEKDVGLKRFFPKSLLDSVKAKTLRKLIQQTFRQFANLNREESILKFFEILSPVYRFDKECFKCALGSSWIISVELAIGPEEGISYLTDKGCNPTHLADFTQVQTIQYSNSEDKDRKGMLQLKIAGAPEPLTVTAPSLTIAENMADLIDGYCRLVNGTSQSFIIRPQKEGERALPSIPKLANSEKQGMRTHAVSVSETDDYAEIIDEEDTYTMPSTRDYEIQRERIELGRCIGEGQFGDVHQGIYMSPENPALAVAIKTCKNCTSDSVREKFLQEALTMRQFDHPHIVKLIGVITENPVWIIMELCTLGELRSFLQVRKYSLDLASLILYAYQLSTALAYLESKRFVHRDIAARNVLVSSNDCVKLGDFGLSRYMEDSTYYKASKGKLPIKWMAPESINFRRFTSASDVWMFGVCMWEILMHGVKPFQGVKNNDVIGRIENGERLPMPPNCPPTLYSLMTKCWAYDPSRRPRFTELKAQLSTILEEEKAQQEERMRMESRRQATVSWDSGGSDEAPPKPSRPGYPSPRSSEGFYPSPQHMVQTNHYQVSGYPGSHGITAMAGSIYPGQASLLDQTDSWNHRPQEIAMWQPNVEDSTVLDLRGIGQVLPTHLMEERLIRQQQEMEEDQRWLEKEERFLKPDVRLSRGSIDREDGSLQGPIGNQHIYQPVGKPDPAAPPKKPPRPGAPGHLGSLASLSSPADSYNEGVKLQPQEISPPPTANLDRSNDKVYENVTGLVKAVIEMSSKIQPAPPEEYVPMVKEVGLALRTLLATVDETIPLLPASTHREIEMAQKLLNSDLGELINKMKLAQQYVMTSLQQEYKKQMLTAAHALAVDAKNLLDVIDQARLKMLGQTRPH

O=C(NCCN1CCOCC1)[C@@H]1c2ccccc2C(=O)N(Cc2ccccc2Cl)[C@H]1c1ccc(CO)cc1
composite z-score [1]: -1.29
composite z-score [2]: -0.867
composite z-score [3]: 0.0685
composite z-score [4]: -0.542
composite z-score [5]: -0.163
composite z-score [6]: -0.976
z-score [7]: 1.79
composite z-score [8]: -1.19
composite z-score [9]: 0.0616
z-score [10]: 0.645 (inactive)

CCCC[C@@H](O)C1=C(COc2ccccc2)C[C@H]2C(=O)N(Cc3ccccc3)C(=O)[C@H]2[C@H]1CO
composite z-score [1]: -0.412
composite z-score [2]: -0.0512
composite z-score [3]: -0.0235
composite z-score [4]: 0.832
composite z-score [5]: 0.269
composite z-score [6]: 0.275
z-score [7]: 0.85
composite z-score [8]: 0.634
composite z-score [9]: 0.371
z-score [10]: -1.25 (inactive)

COCCOC(=O)N1C(=O)[C@@]2(c3cc(C#CC4(O)CCCCCC4)ccc31)[C@H](c1ccc(O)cc1)N1[C@H](c3ccccc3)[C@H](c3ccccc3)OC(=O)[C@H]1[C@@H]2C(=O)N1CCN(c2ncccn2)CC1
composite z-score [1]: 0.388
composite z-score [2]: 1.17
composite z-score [3]: 0.839
composite z-score [4]: 0.576
composite z-score [5]: 1.06
composite z-score [6]: 1.32
z-score [7]: -0.976
composite z-score [8]: 0.497
composite z-score [9]: 0.417
z-score [10]: -0.47 (inactive)

COc1cccc(C)c1NC(=O)O[C@H]1[C@H](OC(=O)Nc2ccc3c(c2)OCO3)[C@@H](OC(=O)Nc2ccc3c(c2)OCO3)[C@@H](OC)O[C@@H]1CO
composite z-score [1]: 0.4
composite z-score [2]: 1.25
composite z-score [3]: 1.09
composite z-score [4]: 0.988
composite z-score [5]: 1.28
composite z-score [6]: 0.887
z-score [7]: -0.588
composite z-score [8]: 1.28
composite z-score [9]: 1.15
z-score [10]: -5.18 (inactive)

[N-]=[N+]=Nc1ccccc1C[C@]1(C(=O)NCC(O)CO)COC(c2ccc(OCCCO)cc2)=N1 (stereo not given in full)
composite z-score [1]: 1.91
composite z-score [2]: 1.23
composite z-score [3]: 0.352
composite z-score [4]: 0.579
composite z-score [5]: -0.0953
composite z-score [6]: -0.483
z-score [7]: 2
composite z-score [8]: -0.729
composite z-score [9]: 0.14
z-score [10]: -4.04 (inactive)

COC(=O)[C@@]1(Cc2ccc(F)cc2)[C@H]2c3cc(C(=O)N(C)C)n(CCc4ccc(OC)c(Br)c4)c3C[C@H]2CN1C(=O)c1ccccc1
composite z-score [1]: 1.18
composite z-score [2]: 0.902
composite z-score [3]: 0.178
composite z-score [4]: 0.626
composite z-score [5]: -0.0313
composite z-score [6]: -0.433
z-score [7]: -0.638
composite z-score [8]: -0.337
composite z-score [9]: 0.187
z-score [10]: -0.499 (inactive)

O=C1O[C@@H](c2ccccc2)[C@@H](c2ccccc2)N2[C@@H](c3ccc(O)cc3)[C@]3(C(=O)Nc4ccc(C#CCCO)cc43)[C@@H](C(=O)N3CCN(c4ncccn4)CC3)[C@H]12
composite z-score [1]: 1.56
composite z-score [2]: 1.14
composite z-score [3]: 0.165
composite z-score [4]: 0.512
composite z-score [5]: 1.37
composite z-score [6]: 1.68
z-score [7]: -1.25
composite z-score [8]: 0.952
composite z-score [9]: 0.0869
z-score [10]: 0.764 (inactive)

C=CCNC(=O)[C@@H]1[C@H]2C(=O)O[C@H](c3ccccc3)[C@H](c3ccccc3)N2[C@H](c2ccc(OCCO)cc2)[C@@]12C(=O)N(C(=O)OCCOC)c1ccc(C#Cc3ccc(OC)cc3)cc12
composite z-score [1]: 0.81
composite z-score [2]: 1.16
composite z-score [3]: 0.066
composite z-score [4]: 0.785
composite z-score [5]: 1.27
composite z-score [6]: 0.93
z-score [7]: -1.41
composite z-score [8]: 0.901
composite z-score [9]: 0.939
z-score [10]: -0.728 (inactive)

COc1ccc(CCNC(=O)[C@@]2(Cc3ccccc3I)c3ccccc3C(=O)N(C3CCCCC3)[C@H]2c2ccc(CO)cc2)cc1
composite z-score [1]: 0.362
composite z-score [2]: 0.839
composite z-score [3]: 0.22
composite z-score [4]: 0.434
composite z-score [5]: 0.341
composite z-score [6]: -0.199
z-score [7]: 0.348
composite z-score [8]: 0.106
composite z-score [9]: 0.177
z-score [10]: 1.18 (inactive)

CCCCCN1CC=CC23O[C@@H]4/C=C\CCC(C)OC(=O)C4[C@H]2C(=O)N(C(CO)C(C)C)[C@@H]3C1=O (stereo not given in full)
composite z-score [1]: 1.03
composite z-score [2]: -0.46
composite z-score [3]: 1.94
composite z-score [4]: -1.41
composite z-score [5]: 0.032
composite z-score [6]: -0.318
z-score [7]: -0.87
composite z-score [8]: 0.287
composite z-score [9]: 1.41
z-score [10]: 0.551 (inactive)

Cc1ccc(C(C)CC(O)C2C=CC3C(=O)N(c4ccccc4)C(=O)C3N2Nc2ccccc2)o1 (stereo not given)
composite z-score [1]: 0.943
composite z-score [2]: 1.28
composite z-score [3]: 0.908
composite z-score [4]: 0.821
composite z-score [5]: 1.03
composite z-score [6]: -0.0968
z-score [7]: -0.592
composite z-score [8]: -0.0661
composite z-score [9]: 0.982
z-score [10]: -1.22 (inactive)

CCOC(=O)[C@@H]1CCCCN1C(=O)C(=O)OC
composite z-score [1]: 0.234
composite z-score [2]: 0.504
composite z-score [3]: 0.1
composite z-score [4]: -0.23
composite z-score [5]: 0.479
composite z-score [6]: 0.894
z-score [7]: -0.309
composite z-score [8]: 1.29
composite z-score [9]: -0.48
z-score [10]: 0.0296 (inactive)

COC(=O)[C@]1(CCS(=O)(=O)c2ccccc2)N=C(c2ccc(OCCCO)cc2)O[C@@H]1c1ccccc1N=[N+]=[N-]
composite z-score [1]: 3.54
composite z-score [2]: 1.27
composite z-score [3]: 0.263
composite z-score [4]: 0.906
composite z-score [5]: 1.39
composite z-score [6]: 1.75
z-score [7]: -0.447
composite z-score [8]: 0.387
composite z-score [9]: 1.09
z-score [10]: -1.32 (inactive)

COC(=O)C(CC#Cc1ccc2c(c1)[C@]1(C(=O)N2)[C@H](c2ccc(O)cc2)N2[C@H](c3ccccc3)[C@H](c3ccccc3)OC(=O)[C@H]2[C@@H]1C(=O)NC[C@H](O)c1ccccc1)C(=O)OC
composite z-score [1]: 0.509
composite z-score [2]: 0.779
composite z-score [3]: 0.408
composite z-score [4]: 0.733
composite z-score [5]: 1.21
composite z-score [6]: 0.551
z-score [7]: -0.97
composite z-score [8]: 0.685
composite z-score [9]: 0.9
z-score [10]: 0.314 (inactive)
